{"source": "the supplement of paper PMC10849652", "note": "About 7,900 targets were measured; listed, in parts, are those with a hit and a random draw of the rest. About 0.6% of all pairs of compound and target were hits. Values without a mark were called inactive."}
{"compound": "Cc1sc2c(c1C)C(c1ccc(Cl)cc1)=N[C@@H](CC(=O)OC(C)(C)C)c1nnc(C)n1-2", "experiment": "log2 fold change, soluble protein after heating vs DMSO (PISA); higher = thermal stabilisation; K562 cells, 10 uM, 30 min; active = over 0.2 and 3.5 SD of the protein, either way, in both replicates (recomputed)", "how_it_was_run": "(§1)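 K562 cells at 2×10^6 cells/mL were treated for 30 min with 10 μM compound, and aliquots were heated for 3 min over 48°C-58°C before pooling. Extraction used PBS with 0.5% NP-40 at 4°C, and soluble protein was the supernatant after 21,000xg for 90 min, measured by TMTpro 16plex LC-MS/MS with channel sums equalised. Thermal stability values, relative to control samples and from duplicates, are log2 fold changes.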"}
{"target": "ZC3H8 (UniProt Q8N5P1)", "sequence (Q8N5P1 whole entry, looked up)": "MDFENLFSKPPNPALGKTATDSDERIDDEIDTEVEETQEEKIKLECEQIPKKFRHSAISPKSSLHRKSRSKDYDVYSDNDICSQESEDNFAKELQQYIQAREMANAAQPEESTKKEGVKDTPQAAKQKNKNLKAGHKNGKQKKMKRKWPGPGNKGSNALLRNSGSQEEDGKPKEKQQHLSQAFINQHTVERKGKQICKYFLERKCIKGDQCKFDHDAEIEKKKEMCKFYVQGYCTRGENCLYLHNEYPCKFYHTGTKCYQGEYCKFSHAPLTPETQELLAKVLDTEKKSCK", "log2 fold change": 0.091}
{"target": "ZBTB21 (UniProt Q9ULJ3)", "log2 fold change": 0.244}
{"target": "ZW10 (UniProt O43264)", "sequence (O43264 whole entry, looked up)": "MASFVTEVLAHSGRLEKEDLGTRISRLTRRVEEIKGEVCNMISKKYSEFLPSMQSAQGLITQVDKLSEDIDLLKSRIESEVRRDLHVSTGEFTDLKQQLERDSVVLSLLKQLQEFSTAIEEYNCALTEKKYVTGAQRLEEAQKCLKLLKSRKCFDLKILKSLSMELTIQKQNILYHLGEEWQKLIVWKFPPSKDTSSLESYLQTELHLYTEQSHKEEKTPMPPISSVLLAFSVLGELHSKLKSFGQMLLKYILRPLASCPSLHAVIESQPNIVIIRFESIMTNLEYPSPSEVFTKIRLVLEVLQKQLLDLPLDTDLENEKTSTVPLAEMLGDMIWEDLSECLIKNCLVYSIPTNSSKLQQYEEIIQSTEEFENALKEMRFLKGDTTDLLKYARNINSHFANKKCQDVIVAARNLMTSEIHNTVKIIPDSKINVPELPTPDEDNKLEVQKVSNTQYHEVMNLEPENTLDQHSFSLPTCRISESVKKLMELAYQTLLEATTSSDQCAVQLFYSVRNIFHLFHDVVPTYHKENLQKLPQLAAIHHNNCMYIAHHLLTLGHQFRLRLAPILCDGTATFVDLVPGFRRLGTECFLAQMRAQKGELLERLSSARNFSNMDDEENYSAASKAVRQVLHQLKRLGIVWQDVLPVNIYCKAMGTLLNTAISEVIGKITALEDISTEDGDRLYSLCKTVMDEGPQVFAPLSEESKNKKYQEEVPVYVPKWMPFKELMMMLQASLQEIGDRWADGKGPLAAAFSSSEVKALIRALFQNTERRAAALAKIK", "log2 fold change": -0.004}
{"target": "ZC3HC1 (UniProt Q86WB0)", "log2 fold change": -0.032}
{"target": "ZNF511 isoform 1 (UniProt Q8NB15)", "sequence (Q8NB15 whole entry, looked up)": "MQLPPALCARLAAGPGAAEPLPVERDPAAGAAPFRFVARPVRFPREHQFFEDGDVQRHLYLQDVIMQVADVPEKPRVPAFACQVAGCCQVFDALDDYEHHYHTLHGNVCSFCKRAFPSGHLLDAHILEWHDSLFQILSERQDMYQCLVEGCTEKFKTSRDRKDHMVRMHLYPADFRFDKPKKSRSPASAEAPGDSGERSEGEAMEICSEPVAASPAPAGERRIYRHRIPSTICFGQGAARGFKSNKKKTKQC", "log2 fold change": -0.123}
{"target": "ZER1 (UniProt Q7Z7L7)", "sequence (Q7Z7L7 whole entry, looked up)": "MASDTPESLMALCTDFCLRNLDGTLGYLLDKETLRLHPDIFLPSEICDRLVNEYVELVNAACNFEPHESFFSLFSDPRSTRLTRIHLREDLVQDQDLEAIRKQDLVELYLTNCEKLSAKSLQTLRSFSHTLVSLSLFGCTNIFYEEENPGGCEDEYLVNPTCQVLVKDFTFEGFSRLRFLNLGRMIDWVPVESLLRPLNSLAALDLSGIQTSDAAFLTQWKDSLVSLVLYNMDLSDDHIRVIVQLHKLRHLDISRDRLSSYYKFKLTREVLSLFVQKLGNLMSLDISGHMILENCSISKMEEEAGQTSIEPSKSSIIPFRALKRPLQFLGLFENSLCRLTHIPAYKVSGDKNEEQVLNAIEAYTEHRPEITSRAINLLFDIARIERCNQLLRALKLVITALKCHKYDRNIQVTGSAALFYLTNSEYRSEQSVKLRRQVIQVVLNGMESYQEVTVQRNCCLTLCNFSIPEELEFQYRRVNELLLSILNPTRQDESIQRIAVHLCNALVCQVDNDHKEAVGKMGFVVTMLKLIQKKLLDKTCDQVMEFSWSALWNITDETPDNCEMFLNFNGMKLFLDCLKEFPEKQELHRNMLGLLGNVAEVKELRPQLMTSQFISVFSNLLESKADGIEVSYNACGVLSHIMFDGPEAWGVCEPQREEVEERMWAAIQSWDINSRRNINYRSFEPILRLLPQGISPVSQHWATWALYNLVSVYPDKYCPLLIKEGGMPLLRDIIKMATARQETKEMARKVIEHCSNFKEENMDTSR", "log2 fold change": -0.064}
{"target": "ZNF622 (UniProt Q969S3)", "sequence (Q969S3 whole entry, looked up)": "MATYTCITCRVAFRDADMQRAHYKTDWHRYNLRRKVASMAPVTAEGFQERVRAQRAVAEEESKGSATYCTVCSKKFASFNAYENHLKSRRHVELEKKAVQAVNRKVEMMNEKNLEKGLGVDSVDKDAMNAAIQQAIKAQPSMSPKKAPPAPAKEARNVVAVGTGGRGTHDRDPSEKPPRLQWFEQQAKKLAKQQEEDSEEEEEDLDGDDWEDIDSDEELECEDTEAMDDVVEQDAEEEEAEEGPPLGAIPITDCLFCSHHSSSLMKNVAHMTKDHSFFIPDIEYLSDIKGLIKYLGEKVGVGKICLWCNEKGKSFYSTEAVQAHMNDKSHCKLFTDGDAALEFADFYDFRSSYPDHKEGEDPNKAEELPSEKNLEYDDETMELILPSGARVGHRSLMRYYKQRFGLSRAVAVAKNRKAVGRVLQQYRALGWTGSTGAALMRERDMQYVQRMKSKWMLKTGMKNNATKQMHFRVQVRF", "log2 fold change": -0.016}
{"target": "ZMAT2 (UniProt Q96NC0)", "sequence (Q96NC0 whole entry, looked up)": "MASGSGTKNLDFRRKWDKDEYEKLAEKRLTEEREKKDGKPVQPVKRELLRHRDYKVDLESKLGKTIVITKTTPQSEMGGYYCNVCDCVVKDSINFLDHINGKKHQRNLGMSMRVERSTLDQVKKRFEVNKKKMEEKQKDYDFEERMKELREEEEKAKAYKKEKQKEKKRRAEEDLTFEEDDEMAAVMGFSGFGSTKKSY", "log2 fold change": -0.042}
{"target": "ZWILCH (UniProt Q9H900)", "sequence (Q9H900 whole entry, looked up)": "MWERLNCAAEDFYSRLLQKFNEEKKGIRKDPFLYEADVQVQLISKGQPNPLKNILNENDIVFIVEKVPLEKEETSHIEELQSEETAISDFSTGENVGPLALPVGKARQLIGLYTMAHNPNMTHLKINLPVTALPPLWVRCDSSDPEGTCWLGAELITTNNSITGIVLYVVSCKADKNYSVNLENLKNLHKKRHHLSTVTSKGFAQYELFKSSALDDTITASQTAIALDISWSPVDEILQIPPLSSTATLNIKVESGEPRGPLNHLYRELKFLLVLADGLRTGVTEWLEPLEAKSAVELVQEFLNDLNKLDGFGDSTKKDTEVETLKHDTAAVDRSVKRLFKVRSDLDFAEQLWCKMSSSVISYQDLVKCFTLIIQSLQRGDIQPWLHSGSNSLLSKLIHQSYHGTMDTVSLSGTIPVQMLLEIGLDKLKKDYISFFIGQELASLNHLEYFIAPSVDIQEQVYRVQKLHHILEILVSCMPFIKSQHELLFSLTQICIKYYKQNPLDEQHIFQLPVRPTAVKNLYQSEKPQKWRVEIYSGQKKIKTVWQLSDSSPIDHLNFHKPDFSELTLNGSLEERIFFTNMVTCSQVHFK", "log2 fold change": 0.037}
{"target": "ZNF579 (UniProt Q8NAF0)", "sequence (Q8NAF0 whole entry, looked up)": "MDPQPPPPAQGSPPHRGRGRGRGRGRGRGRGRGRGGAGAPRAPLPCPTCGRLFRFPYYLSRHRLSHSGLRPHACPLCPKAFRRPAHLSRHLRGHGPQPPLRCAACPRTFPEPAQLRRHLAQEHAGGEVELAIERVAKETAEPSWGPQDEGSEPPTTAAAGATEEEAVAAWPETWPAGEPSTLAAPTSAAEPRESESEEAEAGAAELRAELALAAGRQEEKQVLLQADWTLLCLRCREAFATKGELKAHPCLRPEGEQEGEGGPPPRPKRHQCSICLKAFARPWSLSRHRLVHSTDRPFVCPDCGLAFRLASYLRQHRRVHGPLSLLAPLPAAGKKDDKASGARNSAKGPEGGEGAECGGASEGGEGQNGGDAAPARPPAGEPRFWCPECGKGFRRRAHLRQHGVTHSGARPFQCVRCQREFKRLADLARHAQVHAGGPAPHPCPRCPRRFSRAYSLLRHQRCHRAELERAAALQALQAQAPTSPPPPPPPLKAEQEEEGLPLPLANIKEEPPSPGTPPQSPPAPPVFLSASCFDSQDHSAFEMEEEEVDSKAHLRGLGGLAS", "log2 fold change": 0.151}
{"target": "ZFP91 (UniProt Q96JP5)", "sequence (Q96JP5 whole entry, looked up)": "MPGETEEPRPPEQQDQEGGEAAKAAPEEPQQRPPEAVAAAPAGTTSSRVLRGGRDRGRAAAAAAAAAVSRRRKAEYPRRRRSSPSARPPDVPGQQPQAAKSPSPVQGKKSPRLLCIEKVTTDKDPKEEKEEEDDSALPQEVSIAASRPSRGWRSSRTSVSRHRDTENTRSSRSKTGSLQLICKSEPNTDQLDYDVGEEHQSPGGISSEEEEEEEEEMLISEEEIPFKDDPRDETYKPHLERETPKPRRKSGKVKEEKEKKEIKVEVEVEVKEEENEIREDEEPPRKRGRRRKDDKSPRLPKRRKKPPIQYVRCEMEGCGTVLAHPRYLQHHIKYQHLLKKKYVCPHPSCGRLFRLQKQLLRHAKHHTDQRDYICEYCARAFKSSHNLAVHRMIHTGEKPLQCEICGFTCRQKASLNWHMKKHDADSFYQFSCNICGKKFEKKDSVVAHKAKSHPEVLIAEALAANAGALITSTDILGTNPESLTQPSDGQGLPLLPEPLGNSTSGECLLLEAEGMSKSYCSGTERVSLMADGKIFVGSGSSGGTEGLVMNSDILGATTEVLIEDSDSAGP", "log2 fold change": 0.096}
{"target": "YAE1 (UniProt Q9NRH1)", "sequence (Q9NRH1 whole entry, looked up)": "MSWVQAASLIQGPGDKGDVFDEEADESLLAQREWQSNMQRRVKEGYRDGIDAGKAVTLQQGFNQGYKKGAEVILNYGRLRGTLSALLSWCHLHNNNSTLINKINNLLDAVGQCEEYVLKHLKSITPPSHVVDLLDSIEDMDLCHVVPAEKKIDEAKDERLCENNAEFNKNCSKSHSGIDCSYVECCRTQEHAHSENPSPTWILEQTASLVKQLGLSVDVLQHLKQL", "log2 fold change": -0.014}
{"compound": "c1ccc([C@@H]2C[C@H]2NC2CCNCC2)cc1", "experiment": "log2 fold change, soluble protein after heating vs DMSO (PISA); higher = thermal stabilisation; K562 cells, 10 uM, 30 min; active = over 0.2 and 3.5 SD of the protein, either way, in both replicates (recomputed)", "how_it_was_run": "as §1"}
{"target": "ZC3H8 (UniProt Q8N5P1)", "log2 fold change": 0}
{"target": "ZBTB21 (UniProt Q9ULJ3)", "log2 fold change": 0.006}
{"target": "ZW10 (UniProt O43264)", "log2 fold change": 0}
{"target": "ZC3HC1 (UniProt Q86WB0)", "log2 fold change": -0.018}
{"target": "ZNF511 isoform 1 (UniProt Q8NB15)", "log2 fold change": 0.102}
{"target": "ZER1 (UniProt Q7Z7L7)", "log2 fold change": -0.03}
{"target": "ZNF622 (UniProt Q969S3)", "log2 fold change": -0.049}
{"target": "ZMAT2 (UniProt Q96NC0)", "log2 fold change": -0.016}
{"target": "ZWILCH (UniProt Q9H900)", "log2 fold change": 0.002}
{"target": "ZNF579 (UniProt Q8NAF0)", "log2 fold change": -0.147}
{"target": "ZFP91 (UniProt Q96JP5)", "log2 fold change": 0.03}
{"target": "YAE1 (UniProt Q9NRH1)", "log2 fold change": 0.095}
